The whole screen tested about 48,000 compounds, of which about 13,000 (27%) showed an effect of 50% or more. Some of the results follow.
Each compound was assayed on Wolbachia pipientis (assay: Anti-Wolbachia Cell-Based Screen). Details: 5 µM.
Assay type: functional
Set-up: scale not given: in the data most compounds retested in dose-response had high values

| Structure (SMILES) | Percent Effect [%] |
| --- | --- |
| CCOC1CCCN(C(=O)c2cnc3c(cnn3C3CCCC3)c2)C1 (centres undefined) | -8.504 |
| NC(=O)CCNC(=O)Cc1cccc(I)c1 | -0.109 |
| Cn1c(Cn2ccnc2)nnc1C1CCN(C(=O)c2ccoc2)CC1 | 96.26 |
| CC(C)N(C)Cc1nnc2n1CCN(CC1CC1)CC2.O=C(O)C(F)(F)F.O=C(O)C(F)(F)F | 9.045 |
| CC(C)N(CC(N)=O)Cc1cccc(Br)c1 | -7.902 |
| COCc1cccc(C(=O)N(C)Cc2ncc(C)c(OC)c2C)c1 | 6.137 |
| Cc1cnc(N2C[C@@H]3[C@@H](C2)OCC(=O)N3CCN(C)C)nc1.O=C(O)C(F)(F)F | -6.584 |
| CN1Cc2ccccc2CC2(CCN(C(=O)[C@H]3CCCO3)CC2)C1=O | -50.23 |
| CC(C)(CNC(=O)c1ccco1)NC(=O)OC(C)(C)C | -7.413 |
| CC(c1nccs1)N(C)S(=O)(=O)NCc1ccccc1 (centres undefined) | 97.09 |
| Cc1ccccc1CN(CC(=O)O)C(=O)COCC1CC1 | -13.15 |
| CC(C(=O)NCc1cccc(N2CCCC2=O)c1)S(C)(=O)=O (centres undefined) | -9.157 |
| Oc1ccc(N2CCN(Cc3cc4c(cc3Br)OCCO4)CC2)cc1 | -10.73 |
| Cn1ccnc1CN1CCCC1Cn1cccn1 (centres undefined) | 107.8 |
| CSc1ncccc1C(=O)NCc1ccc(CS(=O)(=O)NC(C)C)cc1 | 2.17 |
| Cn1cc(CN2C[C@@H]3COC[C@]3(C(=O)NCc3cccs3)C2)cn1 | 98.41 |
| Cc1cc(CC(=O)NC2CCCN(c3ccccc3F)C2=O)n[nH]1 (centres undefined) | 95.19 |
| CN(CCO)c1ncc(-c2ccc(NC(=O)[C@@H]3CCCCN3)cc2)cn1 | 112.4 |
| Cc1ccccc1-c1cncc(C2CCN(Cc3cnn(C)c3)CC2)n1 | 99.14 |
| COCCN1CC[C@H](O)[C@@H]1Cc1ccccc1.O=C(O)C(F)(F)F | -7.454 |
| CCn1c(C)nnc1CN(C)C1CCN(CCOc2ccccc2)C1 (centres undefined) | 149.5 |
| CCOc1cccc(CNC(=O)C(C)(C)C#N)c1OC(F)F | -15.69 |

| Structure (SMILES) | Percent Effect [%] |
| --- | --- |
| O=C(C1CCS(=O)(=O)C1)N1CCN(c2cnccn2)CC1 (centres undefined) | -8.289 |
| Cc1ccc(CN2CCC3(CC(=O)N(c4cccc(F)c4)C3)C2)o1.O=C(O)C(F)(F)F (centres undefined) | 18.19 |
| Cc1nc2cc(C(=O)N3C[C@@H](C(=O)O)[C@H](C4CC4)C3)ccc2[nH]1 | -4.344 |
| CC(C)CN1C[C@@H]2C(=O)NC3(CCN(C(=O)c4cccnc4)CC3)[C@@H]2C1 | 1.9 |
| CN(CC(=O)NCC(F)(F)F)Cc1cccc2c1OCCO2 | -18.06 |
| CN1C[C@H](O)C[C@H]1c1nc(-c2ccc(OC(F)(F)F)cc2)no1 | -6.164 |
| CCN(CCc1nc2cc(C)ccc2[nH]1)C(=O)COC | 16.32 |
| CN1CCN(c2cc(CNC(=O)c3ccc(=O)n(C)c3)ccn2)CC1 | 6.282 |
| CCOCC1CN(C(=O)c2ccoc2)Cc2cnn(C)c21 (centres undefined) | 92.74 |
| O[C@@H]1CCN(c2ccc3c(Cl)ccnc3c2F)C1 | -13.88 |
| CN(C)Cc1cn2c(n1)CN(C(=O)Cc1ccsc1)CC2.O=C(O)C(F)(F)F | 96.46 |
| CN(C)C(=O)NCc1cc2n(n1)CCCN(C[C@H]1[C@@H]3CNC[C@@H]31)C2 | -16.67 |
| COc1ccc(CN2C[C@@H]3COC[C@H](N4CCN(C)CC4)[C@@H]3C2)cc1.O=C(O)C(F)(F)F.O=C(O)C(F)(F)F.O=C(O)C(F)(F)F | -28.1 |
| c1ccc(C(Cn2cccn2)Nc2cnccn2)cc1 (centres undefined) | 93.79 |
| CCSc1ccccc1C(=O)N1CC2(COC(C)(C)OC2)C1 | 0.7993 |
| CC(C)n1nc(CN2CCOCC2)c2c1CN(C(=O)c1ccno1)C2.O=C(O)C(F)(F)F | 102.9 |
| CC(=O)c1cccc(NC(=O)CCn2nc(-c3cccs3)oc2=O)c1 | 94.26 |
| COc1ccccc1N1CCCC(NC(=O)Nc2cccnc2)C1 (centres undefined) | -7.582 |
| CC(=O)c1cc(CN2C[C@@H](CN3CCCC3)[C@@H](CO)C2)n(C)c1 | 0.4917 |
| CCc1ccc(CC)c(NCC(=O)N2CCCC(NC(C)=O)C2)c1 (centres undefined) | 8.422 |
| O=C(c1ccc(Cl)cc1)N1CCC(N2CCOC2=O)CC1 | 107.7 |
| Cn1cc(CN2CCCC3(CCCN3S(C)(=O)=O)C2)cn1.O=C(O)C(F)(F)F (centres undefined) | 1.436 |

| Structure (SMILES) | Percent Effect [%] |
| --- | --- |
| CC(=O)c1ccc(NC(=O)NC(C(=O)N(C)C)C(C)C)cc1 (centres undefined) | -8.422 |
| CCN(CC1COc2ccccc2O1)C(=O)C1=NN(C)C(=O)CC1 (centres undefined) | 17.44 |
| CCOc1ccc(NC(=O)NCC(C)(O)c2cccs2)cc1 (centres undefined) | 123.8 |
| Cc1nn2cc(CCNC(=O)c3cc(C(C)C)no3)nc2s1 | -4.133 |
| Cn1cnnc1C1CCCN(C(=O)c2cc(Cl)c3c(c2)OCO3)C1 (centres undefined) | -3.548 |
| CC(=O)N[C@@H]1CN(c2nc(CO)cs2)C[C@H]1c1ccc(C)o1 | 5.445 |
| CCCS(=O)(=O)NCc1cccnc1OCC | -4.428 |
| O=C(O)C(F)(F)F.O=C([C@H]1CN(Cc2ccccc2F)C[C@H]2OCC[C@@H]12)N1CCCO1 | 3.627 |
| COCCNC(=O)[C@H]1CN(Cc2nccs2)C[C@H]2OCC[C@@H]12.O=C(O)C(F)(F)F.O=C(O)C(F)(F)F | -11.72 |
| Cc1ccc(OC2CCN(CCn3cncn3)CC2)cc1 | -5.94 |
| CN(C)C(=O)c1ccn(-c2ccc3ccccn23)n1 | 2.89 |
| Cc1ccc(CSc2nc(N)cc(NCCC(N)=O)n2)cc1 | -9.969 |
| O=C(C1CCCC1)N1CCC(C2CCN(Cc3ccc(Cl)cc3)C2)CC1 (centres undefined) | 14.43 |
| CCN1CC2(CCC1=O)CCN(Cc1nncn1C(C)C)CC2 | 3.317 |
| Cl.O=C(C1CCC1)N1C[C@@H](c2ccsc2)[C@@H]2CN(C3CCCC3)CC[C@@H]21 | 127.5 |
| CC(C)c1nnc(NC(=O)Cc2csc(-c3nnc[nH]3)n2)s1 | 3.837 |
| NC(=O)C1CCN(CCc2ccc(NCc3cscn3)cc2)CC1 | 0.9786 |
| COc1cc(F)ccc1C(C(=O)O)N1CCN(C2CCCCC2)CC1 (centres undefined) | -11.47 |
| CCN(CC)Cc1nc2c(o1)CN(C(=O)c1ccc3[nH]ccc3c1)C2.O=CO | 2.766 |
| Cc1cc(C(F)(F)F)nc(N(C)Cc2c(C)noc2C)n1 | 12 |
| Cc1nn(CCO)cc1CN1CCCC1c1nc2c(C)cccc2[nH]1 (centres undefined) | -6.904 |
| Cc1cc(C)n(NC(=O)c2ccc(Cl)cc2Cl)c(=O)c1 | 111.9 |

| Structure (SMILES) | Percent Effect [%] |
| --- | --- |
| CCCn1nccc1-c1cnc(CC2CCN(C(C)=O)C2)cn1 (centres undefined) | 102.9 |
| O=C(O)C(F)(F)F.O=C(c1ccc(O)cc1)N1C[C@@H]2OCCN(c3ncccn3)[C@@H]2C1 | 101.3 |
| COc1cc(N2CCC3(CC2)CN(CCO)c2ccccc23)ncn1 | 112.4 |
| COCc1nn(C)c2c1CCN(Cc1cnn(C)c1)C2.O=C(O)C(F)(F)F | -18.26 |
| COc1ccc(NC(C)=O)cc1OCc1cccnc1 | 0.9629 |
| Cc1cc(C(=O)N2C[C@H]3CC[C@@H]2CN(Cc2ccccn2)C3)nc(C)n1 | -8.906 |
| Cc1nc(C)n(CC(C)C(=O)N2CCC(NS(C)(=O)=O)CC2)n1 (centres undefined) | -0.2261 |
| COc1ccc(CNC2CCN(c3ccccc3)C2)cc1O (centres undefined) | 14.8 |
| Cn1ncc2c1C(COCC1CC1)CN(c1ncc(F)cn1)C2 (centres undefined) | 102.8 |
| COCCN1C[C@@H]2CN(Cc3cccc(F)c3)CCC[C@]2(C(=O)O)C1.O=C(O)C(F)(F)F.O=C(O)C(F)(F)F | 4.566 |
| O=C(NCC1CC1)[C@H]1CN(Cc2nccs2)C[C@H]2OCC[C@@H]12.O=C(O)C(F)(F)F | -15.61 |
| COCC(=O)N1CCOCC2(CCN(Cc3cccs3)C2)C1.O=C(O)C(F)(F)F (centres undefined) | 92.34 |
| O=C(NCCC1CCCCO1)c1cc(COc2ccccc2F)[nH]n1 (centres undefined) | 0.1687 |
| COc1cc(C(=O)N2CCO[C@H]3[C@H](OCC4CC4)CC[C@@H]32)ccc1F | 35.93 |
| COCc1ccccc1CNCc1c(C)nn(C)c1N(C)C | 5.243 |
| CN[C@@H](C)C(=O)N(Cc1cccc(C)c1)Cc1ccccc1OC | 4.64 |
| CCC(=O)N1CCC2(CC1)CN(CCO)Cc1ccccc12.O=C(O)C(F)(F)F | 102.3 |
| CC(C)(C)CN1CCCC(O)(CN2CCc3[nH]ncc3C2)C1=O (centres undefined) | -1.805 |
| Cc1cc(NC(=O)NCCc2ccc(S(N)(=O)=O)cc2)n(C)n1 | -16.74 |
| CN(C)S(=O)(=O)N1CCC2(COCc3cnc(-c4cccnc4)nc32)C1 (centres undefined) | 117.1 |
| COCC(=O)N1C[C@@H]2COC[C@]2(COC)C1 | -5.007 |
| CC(=O)N1CC2(CCN(C(=O)N(C)C)CC2)c2cc(C)ccc21 | 1.573 |

| Structure (SMILES) | Percent Effect [%] |
| --- | --- |
| Cc1cc2c(cc1C(=O)N1CC[C@H](CO)[C@@H](O)C1)OCCO2 | -2.803 |
| Cc1n[nH]c(C)c1CN(C)C(C(=O)O)c1c(F)cccc1OC(C)C (centres undefined) | -15.01 |
| Cn1cnnc1C1CCCN(C(=O)NCCc2ccccn2)C1 (centres undefined) | -4.673 |
| CC(=O)NCC1CCN(c2cc(C)nc(-c3ccncc3)n2)CC1 | 110 |
| CC1(Cc2ccccn2)NCCc2[nH]cnc21 (centres undefined) | 15.49 |
| COCCN(C(=O)c1ccsc1)c1ccc(C#N)cc1 | -12.97 |
| Cc1cc(=O)n(CC(=O)NC2CCCCC2)c2ccccc12 | -8.945 |
| CCS(=O)(=O)N1CCC2(CC(=O)N(c3cnn(C)c3)C2)C1 (centres undefined) | -4.174 |
| COCCOc1ncccc1C(=O)N1CCCC(n2ccnc2C)C1 (centres undefined) | 113.9 |
| CC(C)c1n[nH]c(C2CN(C(=O)c3cccc4cn[nH]c34)CCO2)n1 (centres undefined) | 2.376 |
| c1cc(C2CCN(c3cnccn3)CC2)ccn1 | 108.9 |
| Cc1ccc(CN(C)C(=O)CN2CCCCC2Cn2cncn2)o1 (centres undefined) | -8.08 |
| Cc1cccc(-c2noc(CN3CCn4c(nnc4C4CC4)C3)n2)c1 | -14.41 |
| Cc1nc(CN2CCCC(CCc3ccc(F)c(F)c3)C2)c[nH]1 (centres undefined) | -4.452 |
| CC(=O)Nc1ncc(-c2ccc(C)cc2)[nH]1 | -15.96 |
| COCCNC(=O)Nc1ccn(-c2cccc(C(F)(F)F)c2)n1 | 3.521 |
| CN(Cc1ccco1)[C@@H]1CN(C(=O)c2ccnnc2)C[C@@H]2CCCO[C@@H]21.O=C(O)C(F)(F)F | 1.243 |
| Cc1ccoc1C(=O)NC1CCN(Cc2cccc3c2OCCO3)CC1 | 4.934 |
| CCn1nc2nc(SCC(=O)O)cc(C(F)F)c2c1C | 86.56 |
| CCSCCNC(=O)c1ccc(S(=O)(=O)N2C[C@@H]3C[C@H]2CN3)cc1 | -8.721 |
| O=C(CCN1CCNCC1)N1CCC2(CC1)c1ccccc1CC2O (centres undefined) | 4.718 |

Reference: ChEMBL document CHEMBL3988442, “University of Dundee, Small-Polar-MMV Screening Library” (2021)
